Screening results deposited in PubChem by National Center for Advancing Translational Sciences (NCATS).
Most compounds without a hit are left out; they make up all but 13% or so of the library.
HSD17B inhib: blocks hydroxysteroid 17-beta dehydrogenase activity; Q99714; recombinant HSD17B10, NADH fluorescence kinetic; hit rate 7.6% among 75,000; AID 893; Potency, µM (series often up to 57.1 µM), inactives show top-dose activity change, negative = inhibition, most hits filed as inhibitors;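 further: the protocol describes HADH2 (HSD17B10) and not the HSD17B4 of the title; potency means the concentration at half of the fitted maximal effect; on the % scale 0 is the no-effect control and ±100 the full control effect; nearly all actives have a fitted effect of over 70% in size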
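Enzyme plus compound, 15 min room temperature; substrate mix added (NAD+ 1 mM, beta-hydroxybutyryl-CoA 90 uM final); plates read kinetically for NADH fluorescence. HADH2 was His-tagged, E. coli-derived, 20 nM.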
4-MU autofl: 4-MU region autofluorescence | AID 589 | hit rate 11% among 59,000 | max dye-equivalent concentration, M | compound autofluorescence, 340/450 nm, 4-MU equivalents; active compounds read high; in the data active means max dye-equivalent concentration above about 10 nM; inconclusive means mostly about 1.1 nM to 9.6 nM
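Compounds in 100 mM Tris, pH 8.0, sat 15 min at room temperature before fluorescence was read at 340 nm excitation/450 nm emission; a per-plate six-point 4-MU standard curve converted signals to dye-equivalent concentration at each compound concentration.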
HADH2 inh: blocks human hydroxyacyl-CoA dehydrogenase type II; Q99714; recombinant HADH2, NADH fluorescence, beta-hydroxybutyryl-CoA; Potency, µM (titrated, usually from 57.1 µM), for inactives: at the top dose activity change, negative = inhibition, usual class: inhibitors; hit rate 3.4% among 73,000; AID 886; further: potency means the concentration at half of the fitted maximal effect; on the % scale 0 is the no-effect control and ±100 the full control effect; nearly all actives have a fitted effect of over 60% in size
Target sequence (Q99714 whole entry, looked up, one chain of several): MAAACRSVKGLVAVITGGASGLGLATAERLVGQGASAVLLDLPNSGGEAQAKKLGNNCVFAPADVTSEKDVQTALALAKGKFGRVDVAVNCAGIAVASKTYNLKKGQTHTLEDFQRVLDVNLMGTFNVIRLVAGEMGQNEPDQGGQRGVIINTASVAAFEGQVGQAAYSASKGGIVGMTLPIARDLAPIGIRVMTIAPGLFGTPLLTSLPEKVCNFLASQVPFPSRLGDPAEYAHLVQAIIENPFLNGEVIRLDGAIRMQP
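E. coli-expressed His-tagged HADH2 tested at 20 nM in alkaline Tris buffer (pH 9.0); oxidation of 90 uM beta-hydroxybutyryl-CoA with 1 mM NAD+ tracked fluorimetrically for 4 min.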
AID923: qHTS Assay for Allosteric/Competitive Inhibitors of Caspase-1: Spectroscopic Profiling in AFC Spectral Region; Potency, µM (highest dose often 57.5 µM), for inactives: top-dose fluorescence increase, actives largely listed as activators; compound fluorescence, AFC spectral region (405/520 nm); AID 923, 2007; hit rate 1.1% among 75,000; further: potency means the concentration at half of the fitted maximal effect; 0% is about no effect
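Compound autofluorescence profiled at 405 nm ex/520 nm em during kinetic caspase 1 run (50 nM enzyme, 5 uM Ac-WEHD-AFC, HEPES pH 7.5, 10 mM DTT). Titration up to 57 uM; baseline from regression intercept, normalized to AFC standard curve.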
Bst PK mod: pyruvate kinase (B. stearothermophilus) modulation. AID 361. purified pyruvate kinase, luminescence ATP production; ribose 5-phosphate activator present at AC10. Potency, µM. hit rate 1.2% among 51,000; in the data active means potency below about 11 µM; inconclusive means mostly about 12 µM to 25 µM;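 the screen sought inhibitors and activators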;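 further: potency means the concentration at half of the fitted maximal effect; scaled between full activation by ribose 5 phosphate and full inhibition by luteolin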
A350 fluor: A350 region autofluorescence. Compound autofluorescence, 340/450 nm, Alexa 350 dye-equivalents; active compounds read high. max dye-equivalent concentration, M. hit rate 11% among 59,000; in the data active means max dye-equivalent concentration above about 10 nM; inconclusive means mostly about 1.1 nM to 9.6 nM
An asterisk follows results filed as active; i = inactive; ? = inconclusive; . = no result given; [ ] = remark or other dose. Unless noted, the call rests on the fitted dose curve; in most records, active means well fitted curve in the direction sought with a large enough effect; inconclusive means small, poorly fitted or top-dose-only effect, or another doubt; inactive means no such curve, though single readings can be large; an effect the other way counts as inactive or inconclusive.

SMILES | HSD17B inhib | 4-MU autofl | HADH2 inh | AID923 | Bst PK mod | A350 fluor
CCCCOc1ccc(/C=c2\sc3ncnn3c2=O)cc1 | -0.7% | 1.69e-08M* | -1.1% | -0.1% | >57 | ?
C=CCC(O)CC1C2C(CC(O)CC=C)C3C1C3C2OC(C)(C)C (centres undefined) | 5.7%[11.4 µM] | . | 12.6%[11.4 µM] | -2.5%[11.5 µM] | . | .
COCCn1c(C)cc(C(=O)COC(=O)c2n[nH]c3ccccc23)c1C | 3.1% | i | 13.6% | 3.8% | 1.4* | i
Cc1ccsc1C1NC(=O)c2ccccc2N1 (centres undefined) | 31.6µM* | 8.72e-07M* | ? | 2.2% | >57 | 1.24e-06M*
CCOc1ccc2[nH]c(=O)c(CN(CCO)C(=O)c3ccc(F)cc3)cc2c1 | 25.1µM* | 3.48e-07M* | 81.3% | 0.4% | . | 4.2e-07M*
COc1ccc(S(=O)(=O)N(C)CC(=O)Nc2ccccc2OC)cc1C | 0.8% | i | 14.4% | -0.5% | >57 | i
COCCCNC(=O)CCS(=O)(=O)Cc1ccc(C)cc1 | 0.3% | i | -2.7% | -1.2% | >57 | i
OC(COc1ccccc1)CSc1ncn[nH]1 (centres undefined) | ? | 8.57e-08M* | -11.9% | 4.0% | >57 | 7.56e-08M*
CC(C)Sc1nnc2n(CCc3ccccc3)c(=O)c3c4c(sc3n12)COC(C)(C)C4 | . | i | . | . | >25.6 | i
O=C(N/N=C1/C[C@@H](O)[C@@H](O)[C@@H]2[C@@H]3C(=O)N(C[C@@H]4CCCO4)C(=O)[C@H]3CC[C@@H]12)OCc1ccccc1 | -0.6%[11.4 µM] | . | -1.1%[11.4 µM] | 1.2%[11.5 µM] | . | .
CC(=O)Nc1ccc(C2NC(C(=O)O)CCC2C)cc1 (centres undefined) | 4.1%[11.4 µM] | . | -9.5%[11.4 µM] | 1.4%[11.5 µM] | . | .
CCC(C)c1ccc2oc(-c3ccc(NC(=O)c4ncn[nH]4)cc3)nc2c1 (centres undefined) | 25.1µM* | 5.84e-08M* | 31.6µM* | -1.6% | >57 | 6.25e-08M*
Cn1c2c(c(=O)n(C)c1=O)C(CC(=O)Nc1ccccc1)C(=O)N2 (centres undefined) | ? | 1.06e-07M* | -1.5% | -1.3% | >57 | 1.24e-07M*
CC(C)C[C@@H](CC(=O)N[C@@H](CCC(=O)O)CC(=O)O)NC(=O)[C@@H]1CNCC[C@H]1NC(=O)C[C@H](CCCN)NC(=O)C[C@H](Cc1c[nH]c2ccccc12)NC(=O)[C@@H]1CCCC[C@H]1N | . | . | 10.0% | . | . | .
CN(Cc1ccco1)c1ncncc1-c1ccccc1C(F)(F)F | -3.3% | i | -17.1% | 2.8% | . | i
CC(C)c1ccc2oc(-c3ccc(NC(=O)c4ncn[nH]4)cc3)nc2c1 | 20µM* | 4.41e-08M* | 25.1µM* | 0.5% | i | 4.13e-08M*
O=c1ccc2cc3c([nH]c4ccc(Br)cc43)oc-2c1O | 31.6µM* | i | 10µM* | 0.5% | >57 | ?
O=C(O)Cn1nnn(-c2ccccc2)c1=S | -1.8% | 1.53e-08M* | 5.6% | 2.5% | >57 | 1.69e-08M*
CCN(CC)CCn1c2ccccc2c2cnc(N=CN(C)C)c(C#N)c21 | ? | 8.88e-08M* | -14.6% | 1.0% | i | 1.05e-07M*
O=C1c2ccccc2C(=O)N1CCCc1nc2ccccc2c(=O)n1CCCn1ccnc1 | -4.2% | i | 34.6% | -0.9% | >57 | i
CN(C)/C=N/c1c(C#N)cnn1-c1ccccc1 | 9.3% | . | 3.9% | 0.5% | . | .
CCOc1ccccc1N(C(=O)c1ccco1)C(C(=O)NC1CCCC1)c1cccnc1 (centres undefined) | 12.8% | ? | -4.7% | 0.6% | >57 | ?
COc1ccc(CNC(=O)c2ccc(N3CCCC3=O)cc2)cc1 | -5.0% | 1.26e-08M* | 3.7% | 2.8% | >57 | 1.31e-08M*
Cc1ccc(-n2nc(C(=O)N3CCN(C)CC3)c3c4ccccc4n(C)c3c2=O)cc1 | -7.9% | 2.08e-08M* | 2.9% | -1.4% | >57 | 2.03e-08M*
COC(=O)CSc1nnc2c3c4c(sc3nc(-n3nc(C)cc3C)n12)COC(C)(C)C4 | 25.1µM* | 5.82e-08M* | ? | 0.0% | >57 | 7.76e-08M*
SMILES | HSD17B inhib | 4-MU autofl | HADH2 inh | AID923 | Bst PK mod | A350 fluor
CS(=O)(=O)N1CCC2(CC1)CN(C(c1ccccc1)c1ccccc1)C2 | 7.3% | i | 2.0% | 0.5% | . | i
CCOC(=O)c1nn(-c2ccc3c(c2)OCO3)cc1O | 31.6µM* | ? | 30.3% | 0.2% | . | ?
O=C(NCCN1CCCCCC1)c1ccc(N2CCCC2=O)cc1 | 17.3% | 1.88e-08M* | 6.5% | 0.7% | >57 | 1.84e-08M*
CC(=O)OCC(=O)[C@@]1(O)CC[C@H]2[C@@H]3CCC4=CC(=O)CC[C@]4(C)[C@H]3C(=O)C[C@@]21C | 2.0% | 1.13e-08M* | 17.7% | 3.7% | >11.4 | 1.56e-08M*
COc1ccc(C2C(C(=O)N3CCOCC3)CCC(=O)N2c2cc(OC)c(OC)c(OC)c2)cc1 (centres undefined) | 12.1% | i | 7.5% | 0.4% | >57 | i
O=C(Nc1cccc(F)c1)N1CC[C@@]2(CCCN(S(=O)(=O)c3ccccc3)C2)C1 | 2.0% | i | 6.0% | 0.2% | . | i
O=C(NC1CCCCCCC1)c1ccc2c(c1)N(Cc1ccc(F)cc1)C(=O)CS2=O (centres undefined) | -7.4% | i | -3.8% | -1.5% | >57 | i
CCOC(=O)c1cnc(-n2nc(C)cc2C)nc1N(CC)CC | 4.5% | 1.16e-08M* | 0.2% | 0.0% | . | 1.54e-08M*
COCCn1cc(C(=O)N2CCCC(C)C2)c2c3ccccc3n(C)c2c1=O (centres undefined) | 25.1µM* | 6.56e-07M* | -14.5% | 0.9% | >57 | 6.97e-07M*
Cc1ccc(-c2c(C#N)c(N)nc3c2CCCCC3)o1 | -18.0% | 6.15e-08M* | 9.0% | 5.0% | >57 | 6.97e-08M*
CCOC(=O)c1ccc(NC(=O)Cn2nnc(-c3ccccc3)n2)cc1 | 1.4% | i | 13.1% | 0.1% | >57 | i
CCN(CC)CCOC(=O)C1(c2ccccc2)CCOCC1 | -11.1% | i | 4.4% | 0.2% | >57 | i
Fc1ccc(-c2nnc(CN3CCN(c4ncc(C(F)(F)F)cc4Cl)CC3)o2)cc1 | 8.7% | i | 6.5% | 0.8% | >11.4 | ?
CC(C)CN1CC[C@@]2(CCCN(S(=O)(=O)c3ccccc3)C2)C1 | 4.1% | i | 3.7% | 0.1% | . | i
CCCC[C@H]1C[C@@H]1[C@@H]1N(C(C)=O)[C@H](c2cccc(OC)c2)CC12CC2 | -14.0% | . | 4.3% | -0.7% | . | .
Cc1ccccc1C(=O)Nc1ccc(Cl)cn1 | 0.0% | . | 2.5% | 2.8% | . | .
Cn1c(O)c(C=Nc2ccc(Cc3ccncc3)cc2)c(=O)n(C)c1=O | . | ? | . | . | >25.6 | ?
CCOc1ccc(Cc2nc(C)c(CC(=O)N3CCOCC3)c(=O)[nH]2)cc1 | -3.0% | i | 5.4% | -1.3% | >57 | i
Cc1cc(C)nc(N2CCC(CNC(=O)CCc3ccccc3)CC2)n1 | 31.6µM* | i | -7.8% | 1.4% | >57 | i
COc1ccc2c(c1)c(=O)oc1cc(OCC(=O)N3CCCC(C)C3)ccc12 (centres undefined) | 25.1µM* | 7.23e-07M* | i | 3.4% | . | 8.34e-07M*
CN(CCCNC(=O)c1ccc(N2CCCC2=O)cc1)c1ccccc1 | 0.0% | i | -1.5% | 2.5% | >57 | i
Cc1ccc(-c2cc(C(F)(F)F)n3ncc(C(=O)O)c3n2)cc1 | -11.2% | ? | -2.1% | 4.8% | >57 | ?
